Screening results as filed in PubChem.
SRC3 inh: SRC3 coactivator transcriptional activity inhibitors, primary screen, cell-based, luminescence; actives 0.17% (n = 360,000); HEK293 GAL4-SRC3 luciferase reporter; inhibition, % at 3.6 µM; AID 588352, 2011;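 active = inhibition above a per-campaign cutoff, the mean of all compounds plus 3 SD, cut at about 60% in these data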;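 note: 0% = DMSO-treated cells and 100% = gossypol-treated cells at 36 µM; higher means less SRC3-driven luciferase light from the GAL4 reporter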
SRC1 inh: SRC1 coactivator transcriptional activity inhibitors, primary screen, cell-based, luminescence | inhibition, % at 3.6 µM | HEK293 GAL4-SRC1 luciferase reporter | AID 588354, 2011 | actives 0.12% (n = 360,000) | Nuclear receptor coactivator 1 (Homo sapiens), Q15788;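 active = inhibition above the campaign mean plus 3 SD, with each screening campaign given its own cutoff, cut at about 60% in these data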;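 note: 0% = DMSO treated cells and 100% = gossypol at 36 µM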
SRC2 inh: inhibition of GAL4-SRC2 driven luciferase reporter, primary screen, SRC2 inhibitor project, cell-based, luminescence | Nuclear receptor coactivator 2 (Homo sapiens), Q15596 | HEK293 GAL4-SRC2 luciferase reporter | inhibition, % at 9 µM | actives 0.17% (n = 370,000);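 active = inhibition above the mean inhibition of all tested compounds plus 3 SD, set per campaign, cut at about 52% in these data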;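 note: 0% = DMSO treated cells and 100% = cells given Gossypol at 36 µM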
NR5A2 inv ag: LRH-1 (NR5A2) inverse agonists, primary screen, cell-based, luminescence, HEK293T, StAR-luciferase reporter. Nuclear receptor subfamily 5 group A member 2 (Homo sapiens), O00482. LRH-1 transfected, 24 h. inhibition, % at 3.6 µM. actives 0.13% (n = 360,000);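 active = inhibition above the mean inhibition of all tested compounds plus 3 SD, cut at about 73% in these data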;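 note: 0% = DMSO wells and 100% = reporter-only cells lacking LRH-1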
NR2F2 inh: NR2F2 transcriptional activity inhibitors, primary screen, cell-based, luciferase reporter, HEK293T, luminescence. COUP transcription factor 2 (Homo sapiens), P24468. HEK293T NGFI-A luciferase reporter. inhibition, % at 8.6 µM. actives 0.7% (n = 370,000). AID 686940, 2013;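 active = inhibition above a per-plate cutoff, mean inhibition of test wells between control levels plus 3 SD, cut at about 38% in these data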;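 note: cells cotransfected with COUP-TFII expression vector driving the NGFI-A reporter; 0% = median of COUP-TF2 test wells and 100% = reporter-only cells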
Target sequence (P24468 whole entry, looked up): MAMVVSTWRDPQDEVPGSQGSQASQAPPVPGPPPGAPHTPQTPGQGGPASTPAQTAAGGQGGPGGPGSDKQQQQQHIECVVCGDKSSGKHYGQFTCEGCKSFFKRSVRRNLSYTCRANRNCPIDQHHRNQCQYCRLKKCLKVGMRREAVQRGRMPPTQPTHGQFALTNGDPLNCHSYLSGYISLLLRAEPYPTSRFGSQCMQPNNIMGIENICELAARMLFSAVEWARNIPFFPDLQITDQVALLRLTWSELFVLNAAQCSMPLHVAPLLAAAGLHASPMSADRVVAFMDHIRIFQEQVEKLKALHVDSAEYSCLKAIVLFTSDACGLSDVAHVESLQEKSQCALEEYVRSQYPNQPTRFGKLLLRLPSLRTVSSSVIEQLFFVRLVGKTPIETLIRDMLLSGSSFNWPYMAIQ
GalR3 antagonist: GalR3 antagonists in HEK293 cells, primary screen, cell-based, fluorescence readout; Galanin receptor type 3 (Homo sapiens), O60755; HEK293 GalR3-CNG cAMP membrane potential fluorescence; galR3 body fused to GalR1 C-terminus; inhibition, % at 3 µM; actives 0.44% (n = 360,000); AID 651719, 2012;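 active = inhibition above the screen-wide average plus 3 SD, cut at about 13% in these data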;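 note: forskolin and galanin both at EC90 stimulate the cells; cAMP rise reported by CNG channel membrane potential dye signal; 0% = forskolin plus galanin with DMSO and 100% = forskolin alone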
GalR3 conf: GalR3 antagonist hit confirmation, cell-based, fluorescence, triplicate. actives 59% (n = 1,600). shares compounds with GalR3 antagonist. inhibition, % at 3 µM. HEK293 GalR3 CNG cAMP biosensor, membrane potential fluorescence; galR3 fused to GalR1 carboxy tail; challenged with forskolin and galanin at EC90;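 active = inhibition above the primary screen's cutoff, the mean inhibition of all screened compounds plus 3 SD, cut at about 13% in these data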;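 note: 0% = forskolin plus galanin and 100% = forskolin alone with DMSO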
HEK-CNG parental: nonspecific cAMP agonists in parental HEK-CNG cells, counter-screen for GalR3 antagonist project, cell-based, fluorescence, high throughput. shares compounds with GalR3 antagonist. HEK293-CNG parental cells, cAMP membrane potential fluorescence; normalised: DMSO wells 0%, forskolin wells 100%. activation, % at 3 µM. actives 10% (n = 1,600). AID 652268, 2013; in the data active = activation above about 1.3%
VP16 Luc counter: Gal4-VP16 luciferase reporter inhibitors, counter-screen for COUP-TFII antagonist project, cell-based, luminescence, HEK293 | shares compounds with NR2F2 inh | inhibition, % at 8.5 µM | actives 25% (n = 2,500) | AID 687007, 2013; in the data active = inhibition above about 13%
COUP-TFII conf: NR2F2 transcriptional activity inhibitors, confirmation, cell-based, luciferase reporter, HEK293, triplicate | shares compounds with NR2F2 inh | HEK293 NGFI-A luciferase reporter, luminescence | inhibition, % at 8.5 µM | actives 45% (n = 2,500) | AID 687008, 2013;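 active = mean inhibition over three repeats above a set limit taken from the earlier primary screen, cut at about 38% in these data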;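 note: 100% = cells given the luciferase reporter alone without the COUP-TF2 vector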
Starred values were filed as active, the others as inactive; · = no result shown. Shown are actives, neighbours in structure and some others; about 1.1% of the full set was active somewhere.

SMILES	SRC3 inh	SRC1 inh	SRC2 inh	NR5A2 inv ag	NR2F2 inh	GalR3 antagonist	GalR3 conf	HEK-CNG parental	VP16 Luc counter	COUP-TFII conf
CNC(=S)N/N=C/c1ccc(OCC(=O)Nc2c(C)cc(C)cc2C)c(OC)c1	-4	11	-13	8	4	19*	23*	0	·	·
Cc1ccccc1CCNC(=O)c1ccc(Cl)c(S(=O)(=O)N2CC(C)OC(C)C2)c1 (configuration not stated)	24	18	29	10	67*	107*	92*	0	1	34
Cc1ccc(C)c(OCc2cc(C(=O)NC3CCN(Cc4ccccc4)CC3)no2)c1	1	-6	24	22	48*	-15	·	·	1	21
O[C@H](COc1cccc(Cl)c1)CN1CCC(C(O)(c2ccccc2)c2ccccc2)CC1	·	·	26	·	-3	·	·	·	·	·
CC(C)(C)C(=O)OC12CCCN(C1)/C(=C/c1ccc(C#N)cc1)C2 (configuration not stated)	·	·	6	·	-7	·	·	·	·	·
CCc1ccc(O)c(N=Cc2cccc(C)c2O)c1	4	-5	14	4	4	-8	·	·	·	·
O=C(Cc1ccc(Cl)cc1)Nc1ccncc1	21	6	18	33	40*	-6	·	·	-3	8
COC(=O)C/C=C/[C@@H](C)[C@H](NC(=O)OCC(Cl)(Cl)Cl)c1ccc(-c2ccccc2)cc1	·	·	-15	·	2	·	·	·	·	·
CCCCCCCC[n+]1cccc2c3ccccc3ccc21	81*	38	15	88*	80*	65*	54*	3.1*	14*	77*
CC(=O)Nc1ccccc1OCC(=O)c1cc(C)n(Cc2cccs2)c1C	28	27	8	63	73*	83*	98*	0	2	81*
O=C(OC12CCCN(C1)/C(=C/c1ccc(Cl)cc1)C2)c1ccccc1 (configuration not stated)	·	·	-3	·	26	·	·	·	·	·
O=C(Nc1ccc(S(=O)(=O)N2CCCCC2)cc1)c1ccc(CN2CCc3ccccc3C2)cc1	-3	16	16	60	70*	106*	105*	-1	18*	80*
COC(=O)[C@]12C[C@H](CC(=O)NCc3ccc(C)o3)C(=O)N(CCC3=CCCCC3)C1=C[C@H](C(C)C)O[C@@H]2C1CC1	·	·	31	·	10	·	·	·	·	·
Cc1sc2ncnc(NCCc3ccc(S(N)(=O)=O)cc3)c2c1C	28	-13	28	49	66*	59*	109*	0	10	61*
O=C(Nc1cccc(S(=O)(=O)c2cccc(NC(=O)c3ccco3)c2)c1)c1ccco1	31	-27	17	15	70*	41*	45*	-1	5	32
Cc1cccc(-c2cccc3c4c([nH]c23)[C@@H]2C[C@H](N(C)C(=O)NC3CCCCC3)[C@H]([C@H](C)O)C(=O)N2CC4)c1	·	·	-3	·	25	·	·	·	·	·
CC1(C)Cc2ccccc2-c2nc3ccccc3c(=O)n21	2	20	10	2	-17	·	3	0	·	·
Oc1ccc2ccccc2c1CN1CCCCC1	-5	-19	-9	-9	45*	14*	17*	0	-4	3
COc1ccc(CNC(=O)Cc2nn(C)c(=O)c3ccccc23)cc1	14	10	11	22	49*	34*	29*	0	4	24
CCOc1ccc(CCNC(=O)c2ccc(Oc3ccccc3)cc2)cc1OCC	·	·	·	·	24	·	·	·	·	·
O=C(Oc1coc(CSc2ncccn2)cc1=O)c1ccc([N+](=O)[O-])cc1	·	·	·	·	12	·	·	·	·	·
Cc1cccc(-c2cccc3c4c([nH]c23)[C@@H]2C[C@H](N(C)C(=O)OCc3ccccc3)[C@H]([C@H](C)O)CN2CC4)c1	·	·	-8	·	25	·	·	·	·	·
COC(=O)C1CN(Cc2ccccc2)CCS(=O)(=O)N1Cc1cn(Cc2ccc(C)cc2)nn1 (configuration not stated)	·	·	24	·	2	·	·	·	·	·
Cc1cc(C)n(-c2ccc(C(=O)Nc3ccc(S(=O)(=O)NCc4ccco4)cc3)cc2)n1	12	33	12	25	75*	71*	61*	-1	24*	71*
CCc1ccc(-c2nc(CN3CCCC(C(=O)NCCc4ccc(OC)c(OC)c4)C3)c(C)o2)cc1 (configuration not stated)	-10	-31	28	-5	49*	-9	·	·	3	14
C[N+](C)(C)CCC(=O)N1C/C(=C/c2ccccc2)C(=O)/C(=C\c2ccccc2)C1	16	-15	6	-8	72*	3	·	·	22*	29
O=C(OCCN1C(=O)c2cccc3c(N4CCOCC4)ccc(c23)C1=O)c1ccccc1Cl	22	15	25	8	66*	15*	74*	2.9*	-4	23
CCOc1ccc(-c2cc(CCCC(=O)N3CCN(c4ccc(OC)cc4)CC3)no2)cc1	10	-15	37	20	28	·	·	·	·	·
COc1ccc2c(c1)CNC2CS(=O)(=O)NCC(C)C (configuration not stated)	·	·	-3	·	2	·	·	·	·	·
CCN(CC)S(=O)(=O)c1ccc(NC(=O)c2ccc(CN3CCOCC3)cc2)cc1	19	12	8	44	71*	101*	106*	-1	8	64*
